Holding throughout (experiment): NCI-60 one-dose screen, 48 h (100 = growth as untreated, 0 = no growth, -100 = all killed)
What all share (conditions): 10 µM unless noted

Assay [1] relates to NCI-H23 lung.
Assay [2] relates to NCI-H226 lung.
Assay [3] has as its system NCI-H322M lung.
In assay [4] the test system is HOP-62 NSCLC.
Assay [5] has as its system NCI-H460 lung.
Assay [6] has as its system HOP-92 NSCLC.
For assay [7], the system named is NCI-H522 lung.
Assay [8] concerns A549/ATCC NSCLC.
For assay [9], the system named is 786-0 renal.
Assay [10] relates to COLO 205 colon.
Assay [11] has as its system DU-145 prostate.
Assay [12] deals with K-562 leukemia.
Assay [13] concerns MALME-3M melanoma.
Assay [14] relates to MDA-MB-231 breast.
Assay [15] relates to RXF 393 renal.
Assay [16] has as its system SF-268 CNS.
Assay [17] has as its system SF-295 CNS.
The subject of assay [18] is SF-539 CNS.
Assay [19] concerns UACC-257 melanoma.
For assay [20], the system named is M14 melanoma.

Structures are written as SMILES. Compounds without any hit were thinned out: in the full panel of roughly 83,000, 20% have a hit.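 Activity criterion: percent growth below 10, measured after cells in 96-well plates were exposed to a single compound concentration for 48 hours.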 Values without a mark were called inactive. Calls of active or inactive are those of the source.

On to `O=C1C=CC2(NN=C(c3ccccc3)N2c2ccccc2)c2cccc(O)c21` (stereo not given), for which the growth in assay [1] was 9.65% (active); in assay [2] it was 51.9%; in [3] it was 83.9%; in [4], 21.5%; in assay [5], 34.1%; in assay [6] it was 117%. The growth in assay [7] was 28.7%; in assay [8], 14.8%; in assay [9], 102%; in assay [10] it was 80.8%; in [11], 35.7%; in [12] it was 28.6%. The growth was 11.6% in assay [13]; 75.6% in assay [14]; 120% in assay [15]; 49.4% in assay [16]; 17.1% in assay [17]; 25.4% in assay [18]. For the same molecule, the values for the growth in [19] and in assay [20] were 3.12% (active) and 8.81% (active), respectively.
Take `CCN(CCO)CCCOc1ccc2c(Nc3cc(CC(=O)Nc4cccc(F)c4)[nH]n3)ncnc2c1`: the growth was 29.2% in [1]; 63.9% in assay [2]; 14.4% in assay [3]; 35.7% in assay [4]; 22.6% in [5]; 23.2% in assay [6]. In addition, the growth in [7] was 22.9%; in assay [8] it was 23.9%; in [9], 66.1%; in assay [10], -35.6% (active); in assay [11], 56.6%; in assay [12], 32%. Also, the growth was -17.5% (active) in assay [13]; 39.4% in assay [14]; 86.1% in assay [15]; 56.2% in assay [16]; 65.4% in assay [17]; 25.8% in assay [18]. Besides, the growth in [19] was -23.2% (active); in assay [20] it was 4.94% (active).
In the case of `O=C(c1ccc(/C=C/c2n[nH]c3ccccc23)cc1)N1CCNCC1`, the growth is 24.8% in [1]; 3.94% (active) in assay [2]; 33.5% in assay [3]; 16.5% in [4]; 10.7% in [5]; -3.02% (active) in [6]. In addition, the growth is 36.2% in assay [7]; 22.4% in assay [8]; 37.7% in assay [9]; -42% (active) in assay [10]; 39.6% in assay [11]; 12.4% in assay [12]. Moreover, the growth was 10.4% in assay [13]; 27.1% in [14]; -15.4% (active) in assay [15]; 39.2% in assay [16]; 51.4% in assay [17]; -12% (active) in assay [18]. Moreover, the growth was 35.9% in [19] and 27.8% in assay [20].
For `CCCS(=O)(=O)Nc1ccc(F)c(C(=O)c2c[nH]c3ncc(-c4ccc(Cl)cc4)cc23)c1F`, the growth was 56% in assay [1]; 57.2% in [2]; 27.8% in assay [3]; 34.8% in assay [4]; 17.3% in assay [5]; 28% in assay [6]. Besides, the growth in [7] is 28.9%; in assay [8], 25.6%; in assay [9], 19%; in assay [10], -4.91% (active); in [11], 49.3%; in [12], 21.9%. The growth in assay [13] is 11.2%; in assay [14], 34.4%; in assay [15], -11.6% (active); in assay [16], 41.4%; in [17], 7.92% (active); in assay [18], 23.7%. In addition, the values for the growth in assay [19] and in [20] were -6.6% (active) and 3.85% (active), respectively.
Regarding `Cc1ccc(NC(=O)c2ccc(CN3CCN(C)CC3)cc2)cc1Nc1nc(-c2cccnc2)cs1`, the growth in [1] is 68%; in [2] it was 38.6%; in [3] it was 90.2%; in [4], 60.2%; in [5], 40.3%; in [6], 93.1%. The growth in [7] was 17.7%; in [8], 39.4%; in assay [9], 14.5%; in assay [10], 16.1%; in assay [11] it was 76.5%; in assay [12] it was 3.08% (active). Further, the growth in [13] was -9.2% (active); in assay [14], 33.8%; in assay [15] it was 32.9%; in assay [16], 70.8%; in [17] it was 3.18% (active); in [18], -81.5% (active). Also, the figures for the growth in assay [19] and in assay [20] were 17% and 35.5%, respectively.
As for `COc1cc2c(Nc3ccc(Br)cc3F)ncnc2cc1OCC1CCN(C)CC1`, the growth in assay [1] is 52.5%; in assay [2], 57.5%; in assay [3] it was 6.72% (active); in [4] it was 19.5%; in assay [5], 39.9%; in [6], -12.9% (active). The growth is -31.3% (active) in assay [7]; 22.9% in assay [8]; 15.3% in assay [9]; -13.9% (active) in assay [10]; 33% in assay [11]; 3.22% (active) in [12]. Also, the growth in assay [13] was -52.3% (active); in assay [14], 9.67% (active); in [15], -38.2% (active); in [16] it was 30.5%; in [17] it was 45.8%; in assay [18] it was -58.4% (active). Also, the growth in [19] is -85.9% (active); in assay [20], -82.5% (active).
As for `C[C@@H]1COC(Nc2ccc3ncnc(Nc4ccc(OCc5nccs5)c(Cl)c4)c3c2)=N1`, the growth in [1] was 46.8%; in assay [2] it was 17.1%; in assay [3] it was 20.1%; in assay [4] it was 17.5%; in assay [5], 57.9%; in assay [6] it was 10.3%. For the same molecule, the growth in assay [7] is 2.8% (active); in assay [8], 40.3%; in assay [9], 50%; in assay [10], -9.99% (active); in assay [11] it was 36.1%; in assay [12], 22.6%. Also, the growth was 38% in assay [13]; 42.8% in assay [14]; 49.1% in [15]; 46.5% in assay [16]; 18.9% in assay [17]; 65.5% in assay [18]. Moreover, the growth was 48.3% in assay [19] and 19.5% in assay [20].
As to `COc1cc2ncnc(Oc3cccc(NC(=O)Nc4cc(C(C)(C)C(F)(F)F)on4)c3)c2cc1OC`, the growth is 19.4% in assay [1]; 23.9% in assay [2]; 1.62% (active) in assay [3]; 37.1% in assay [4]; 34.3% in assay [5]; -3.15% (active) in assay [6]. Besides, the growth in assay [7] was 0.301% (active); in assay [8] it was 33.4%; in [9], 39.5%; in assay [10], 1.14% (active); in [11], 31.4%; in [12], 2.56% (active). Moreover, the growth in assay [13] is 2.64% (active); in [14], 10.7%; in [15], 16.7%; in assay [16], 26.9%; in assay [17], 38.2%; in [18], 33%. Further, the growth is -10.4% (active) in assay [19] and -2.42% (active) in assay [20].

The values above are taken from PubChem BioAssay (NCI).
